# Assay results reported in PubChem BioAssay (NCI).
# Where “and” joins values, the source holds several entries; their conditions need not be identical. Equal entries are not always repeated. The panel holds about 83,000 compounds, 20% with a hit somewhere; the sample as a whole holds those more often.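 Results are percent growth after 48 hours of single-concentration exposure. 100 means growth as in untreated cells, lower positive values show inhibition; negative values down to -100 show cell death.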 Calls of active or inactive are those of the source. Rule for the calls: active = growth percent below 10; inactive = the rest.
# System: MDA-MB-468 breast
# Assay: NCI-60 one-dose screen, 48 h (100 = growth as untreated, 0 = no growth, -100 = all killed)
# Settings: 10 µM unless noted
row,Structure (SMILES),growth
1,Cc1cc(C)c(OC(=O)CSc2nc3ccccc3c(=O)n2CCc2ccccc2)cc1C,101% (inactive)
2,Cc1cc(N/N=C/c2nc(-c3ccccc3)oc2C)c2cc(Br)ccc2n1,35.7% (inactive)
3,CCCCCCSc1ncnc2nc[nH]c12,67.3% (inactive)
4,O=C(Nc1ccc(Cl)cc1F)c1cc(Br)ccc1O,0.453% (active)
5,O=C(c1ccc(F)cc1)C1CCN(CCn2c(=O)[nH]c3ccccc3c2=O)CC1,104% (inactive)
6,COC(=O)c1ccc(NC(=S)N2CCc3ccc([N+](=O)[O-])cc3C2)cc1O,94.2% (inactive)
7,O=C(NNC(=S)Nc1ccccc1)c1cc2ccc1CCc1ccc(cc1)CC2,67% (inactive)
8,COc1cccc(-c2cnco2)c1OCc1c(C)c(COc2c(OC)cccc2-c2cnco2)c(C)c(COc2c(OC)cccc2-c2cnco2)c1C,59% (inactive)
9,CCOC(=O)c1sc(N)nc1-c1ccccc1,97.4% (inactive)
10,O=c1cc(CSc2nnc(-c3ccc(F)cc3)o2)c2ccc3ccccc3c2o1,101% (inactive)
11,CNC(=O)c1cc(Oc2ccc3nc(NC(=O)Nc4ccc(Cl)cc4)sc3c2)ccn1,55.1% (inactive)
12,CCCCCC(=O)N(CCCC)CCCC,97.8% (inactive)
13,Cc1cc(NCc2cc(Nc3ccnc4cc(Cl)ccc34)ccc2F)nc(N2CCOCC2)n1,39.9% (inactive)
14,Oc1[nH]c2ccc(Cl)cc2c1N=Nc1nc(N=Nc2c(O)[nH]c3ccc(Cl)cc23)nc(N2CCOCC2)n1,23.6% (inactive)
15,CCn1cc(CNc2ccc(C(=O)Nc3cc4cc(OC)c(OC)cc4c(C)n3)cc2)cn1,41.8% (inactive)
16,CCNC(=O)Oc1ccc(/C(=C(/C)c2ccccc2)c2ccc(OCCN3CCCC3)cc2)cc1,80.3% (inactive)
17,CCOC(=O)C(Nc1ccccc1)C(=O)OCC,104% (inactive)
18,CC1(C)/C(=C\CO)C2CCC1C2 (stereo not given),101% (inactive)
19,OCc1ccc(N2CCc3cccc(F)c3C2)cc1Cl,-49.9% [0.1 µM] (active)
20,CCCCC/C=C/C(C)=C/C1CC(C)C/C=C/CCC(O)C(OC(N)=O)CCC(C)CC(O)C(C)C(=O)O1 (stereo not given),94.9% (inactive)

row,Structure (SMILES),growth
1,CC(C)(O)CCl,103% (inactive)
2,O=C(Oc1ccccc1[N+](=O)[O-])C1CCCN1C(=O)OCc1ccccc1 (stereo not given),97.3% (inactive)
3,CC(C)(C)c1ccc(C(=O)Nc2sc3c(c2C(N)=O)CC/C(=N\O)C3)cc1,2.17% (active)
4,Nc1ccc(N=Nc2ccc(S(=O)(=O)O)cc2)cc1S(=O)(=O)O,150% (inactive) and 75.5% (inactive)
5,CSc1ccc(N2C(=N)C(=S)N(c3ccc(C)cc3)C2=O)cc1,121% (inactive)
6,O=C(O)CCCCCN1C(=O)/C(=C/c2ccc(O)c(O)c2)SC1=S,103% (inactive)
7,O=C(CCC(=O)N(CCO)CCO)N(CCO)CCO,110% (inactive)
8,O=C1NC(=S)NC(=O)C1CC(=O)n1c(-c2ccccc2)nc2ccccc21,105% (inactive)
9,COC(=O)N[C@@H](C)CNc1nccc(-c2cn(C(C)C)nc2-c2cc(Cl)cc(NS(C)(=O)=O)c2F)n1,99.4% (inactive)
10,C=CCOc1cccc(/C=C2\SC(=Nc3ccc(O)cc3)NC2=O)c1,-7.52% (active)
11,NC(CO)(CO)c1ccccc1,79.9% (inactive)
12,CNCCCNCCCN1C(=O)c2ccc3c4c(ccc(c24)C1=O)C(=O)N(CCCNCc1ccccc1OC)C3=O,-69.5% (active)
13,COC(=O)[C@H]1[C@H](OC)[C@@H](OC(=O)/C=C/c2ccncc2)CC2CN3CCc4c([nH]c5cc(OC)ccc45)[C@@H]3C[C@@H]21 (stereo not given in full),53.6% (inactive)
14,CCCCCCCCCCCCCCCC(=O)O[C@@H]1[C@@H](O)[C@@H](O)C([C@H](NC(=O)[C@@H]2C[C@@H](CCC)CN2C)[C@H](C)Cl)O[C@@H]1SC (stereo not given in full),97.9% (inactive)
15,Cc1cc(C(O)CN(C)C)cc2c1ccc1cc(C(C)C)ccc12 (stereo not given),-88.6% (active)
16,Brc1cc(-c2cc(-c3ccc4c(c3)OCCO4)[nH]n2)cs1,12% (inactive)
17,Oc1ccc(N=Cc2ccccc2O)cc1,93.3% (inactive)
18,CCCCCCCC/C=C\CCCCCCCCOc1cccc(CC(=O)NCC[N+]2(C)CCCCC2)c1,52.6% (inactive)
19,Cc1ccc(-n2c(C)nn3c(=O)c4c5c(sc4nc23)CN(C)CC5)cc1,102% (inactive)
20,CNC(=O)c1cc(Oc2ccc3nc(NC(=O)c4ccc(CN5CCN(C)CC5)c(C(F)(F)F)c4)sc3c2)ccn1,52.1% (inactive)
